Source: PubChem BioAssay (National Center for Advancing Translational Sciences (NCATS))
L3MBTL1 inh: inhibitors of human L3MBTL1; 230,000 tested, 0.66% active; AlphaScreen L3MBTL1–H3K9me1 peptide binding; Potency, µM (series often up to 57.1 µM), for inactives: at the top dose activity, negative = inhibition, most hits filed as inhibitors; Q9Y468; AID 485360; also: % is scaled to controls: 0 for no effect and ±100 for the full control effect; nearly all actives have a fitted effect of over 60% in size
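First, the protein-peptide complex forms for 30 min at room temperature (L3MBTL1 50 nM, biotinylated H3K9me1 peptide 75 nM). Next, compounds are pin-transferred and incubated 30 min. Finally, AlphaScreen beads are added and read after 30 min.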
HP1b binding inh: HP1-beta chromodomain-methylated histone interaction inhibition; Potency, µM (titrated, usually from 114 µM), for the others: at the top dose activity change, negative = inhibition, usual class: inhibitors; AID 540317; P83916; 390,000 tested, 0.56% active; AlphaScreen HP1-beta / biotin-H3K9me3 peptide binding; also: nearly all actives have a fitted effect of over 70% in size
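HP1-beta protein (50 nM final) preincubated 30 min at room temperature with biotinylated H3(1-18)K9me3 peptide (50 nM) in PBS pH 7.4, 0.01% Tween-20, then compound added for 30 min. AlphaScreen streptavidin donor/nickel chelate acceptor beads (10 ug/mL final), 30 min dark, luminescence read.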
BAZ2B block: blocks human BAZ2B; 360,000 tested, 4.4% active; AID 504333; Q9UIF8; AlphaScreen BAZ2B-H3K14Ac peptide displacement; Potency, µM (series often up to 114 µM), without a hit: at the highest dose activity change, negative = inhibition, most hits filed as inhibitors; also: % is scaled to controls: 0 for no effect and ±100 for the full control effect; nearly all actives have a fitted effect of over 60% in size
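Protein-peptide AlphaScreen: BAZ2B 50 nM, b-H3K14Ac 50 nM, 1x PBS pH 7.4 + 0.01% Tween-20. Preincubation 30 min RT; cpd 30 min RT (top 110 uM); beads 20 min RT, light-protected.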
G9a block: inhibitors of human histone lysine methyltransferase G9a; 350,000 tested, 8.8% active; Potency, µM (top dose mostly 102 µM), without a hit: at the highest dose activity, negative = inhibition, most hits filed as inhibitors; G9a H3K9 monomethylation, AlphaScreen, 2 h; Q96KQ7; also: % is scaled to controls: 0 for no effect and ±100 for the full control effect; nearly all actives have a fitted effect of over 75% in size
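Readings reflect AlphaScreen signal from monomethyl-H3K9 antibody detection. HMT at 20 nM; substrate b-H3K9 500 nM; cofactor SAM 20 uM; 2 h RT reaction; compounds tested as titrations in qHTS with 15 min preincubation.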
JMJD2A Tudor inh: inhibitors of human JMJD2A Tudor domain. 390,000 tested, 4.4% active. AlphaScreen JMJD2A-Tudor / H3K4me3 peptide binding. Potency, µM (doses to about 114 µM), inactives show at the highest dose activity change, negative = inhibition, hits mostly inhibitors. O75164; also: % is scaled to controls: 0 for no effect and ±100 for the full control effect; nearly all actives have a fitted effect of over 50% in size
GLS inh: glutaminase GLS (human) inhibition. O94925. GLS enzymatic activity, qHTS titration. 410,000 tested, 0.21% active. Potency, µM (doses to about 45.5 µM), inactives show top-dose activity change, negative = inhibition, most hits filed as inhibitors; also: % is scaled to controls: 0 for no effect and ±100 for the full control effect
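hKGA in 45 mM KH2PO4 (pH 8.2), 0.02% Tween-20 with compound, then 1mM L-Glutamine (stock as added) plus glutamate oxidase/HRP/Amplex red coupling mix. Fluorescence read initially and after 30 min at RT; signal change reflects glutamate formation.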
Numbers without * were called inactive; ? = inconclusive; . = no result given; [ ] = another dose, or the depositor's remark. In the library only some 10% were active in any assay of this set; here they are far more common. Calls follow the shape of the dose curve; as a rule, active = well fitted curve in the direction sought with a large enough effect; inconclusive = small, poorly fitted or top-dose-only effect, or another doubt; inactive = no such curve, though single readings can be large; an effect the other way counts as inactive or inconclusive. Potency is read from the fitted curve at half-maximal effect.

SMILES	L3MBTL1 inh	HP1b binding inh	BAZ2B block	G9a block	JMJD2A Tudor inh	GLS inh
COc1ccc(-n2c(SCC(=O)Nc3nnc(C)s3)nc3c([nH]c4ccccc43)c2=O)cc1	.	31%[57 µM]	-2%	-1%[59 µM]	-2%	8%
Cc1cc(Br)ccc1NC(=O)CSc1c2c(nc3ccccc13)CCC2	.	31%	.	0%[59 µM]	-9%	8%
Cc1cc(C)cc(OCC(=O)Nc2nc(-c3ccccn3)cs2)c1	-2%	-36%	-6%	22µM*	-23%	-6%
COc1ccc(NC(=O)CN2CCN(CC(=O)Nc3ccc(OC)cc3)CC2)cc1	-4%	45%	-2%	?	6%	3%
CC(C)c1ccc(OCc2ccc(C(=O)N(C)C)o2)cc1	.	45%	?	5%	-17%	5%
CCCCSc1nc(NCc2ccco2)c2c3c(sc2n1)COC(C)(C)C3	-2%	29%	-27%	50µM*	-23%	10%
O=C(Nc1ccc2c(c1)OCO2)C1CCN(Cc2cc3c(cc2O)OCO3)CC1	.	?	-36%	32µM*	?	29%
O=C1NC(=O)/C(=C/c2ccc3c(c2)OC(F)(F)O3)S1	.	.	.	55%[59 µM]	.	.
Cc1cccc(-n2nnnc2SCC(=O)Nc2ccc(N3CCN(C)CC3)cc2)c1	.	-3%	?	45µM*	?	23%
Cc1ccc2c(=O)cc(C(=O)Nc3sc4c(c3C(=O)NCC3CCCO3)CCCC4)oc2c1C (stereo unspecified)	.	18%	1%	-5%[59 µM]	-23%	3%
CCCCCc1c(O)c2ccccc2[nH]c1=O	-2%	10%	12%	8%[59 µM]	-18%	20%
COc1cc2c(cc1OC)CN(C(=O)c1ccc(Br)o1)CC2	-5%	16%	-21%	50µM*	-13%	20%
Nc1ccccc1Sc1ccccc1[N+](=O)[O-]	-3%	-23%	?	-47%[59 µM]	?	-14%
CCOc1ccc(S(=O)(=O)N2Cc3ccccc3CC2C(=O)Nc2ccc(NC(C)=O)cc2)cc1 (stereo unspecified)	.	2%	-34%	-40%[59 µM]	-35%	-13%
CC1=C(C(=O)Nc2ccc(C)cc2C)C(c2ccccc2[N+](=O)[O-])n2ncc(C(=O)Nc3ccccc3)c2N1 (stereo unspecified)	.	-5%	-13%[57.1 µM]	7.1µM*	?	-10%
Nc1nc(NCc2ccco2)nc(N2CCCC2)c1[N+](=O)[O-]	-10%	-9%	71µM*	.	-26%	2%
Cc1cccc(NC(=S)NN2CCN(C)CC2)c1	.	37%	-21%	56µM*	10%	2%
Cc1c(C(=O)N(Cc2cccc(Cl)c2)Cc2ccco2)oc2ccccc12	.	89%	42%	34%[59 µM]	28%	5%
COc1ccc(C2C(C(=O)/C=C/c3ccco3)=C(O)C(=O)N2CCN2CCOCC2)cc1OC (stereo unspecified)	.	21%	.	50µM*	-19%	?
COc1ccccc1CNC(=O)c1ccc(Br)o1	-2%	52%	-3%	35µM*	-19%	2%
CC(C)[C@H]1COC(c2cccc([N+](=O)[O-])c2)=N1	.	.	.	14%[135 µM]	.	.
O=C(NC(=S)Nc1ccccc1N1CCCCC1)c1ccccc1	-1%	-24%	?	32µM*	?	10%
CN(C)S(=O)(=O)c1ccc(C(=O)NCC(=O)N/N=C/c2ccco2)cc1	-5%	44%	-4%	-4%	-14%	-1%
Cc1cc(C)cc(NC(=O)c2ccc(Cn3nc(C)c(Cl)c3C)o2)c1	-3%	32%	5%	-12%[59 µM]	-6%	-7%
CN(C(=O)c1nn(C)c2c1COc1ccccc1-2)c1cccc(C(F)(F)F)c1	.	-11%	-18%	-37%[59 µM]	-19%	2%
SMILES	L3MBTL1 inh	HP1b binding inh	BAZ2B block	G9a block	JMJD2A Tudor inh	GLS inh
CCn1cc2nc(SCc3cc(C)ccc3C)n(Cc3ccc(C)cc3)c(=O)c2n1	.	-5%	0%	-3%[59 µM]	-20%	-15%
CC1(C)CC(=O)C(C=NCCN2CCN(C(=O)NC34CC5CC(CC(C5)C3)C4)CC2)=C(O)C1	4%	41%	15%	50µM*	-16%	3%
CCOC(=O)[C@H](CCc1ccccc1)NC(C)C(=O)N1CC2(CC1C(=O)O)SCCS2 (stereo partly specified)	.	.	.	.	.	-2%
CC(=NNC(=S)N1CC2CCC(CC2)C1)c1cnccn1	.	?	.	.	11µM*	-11%
Cc1ccccc1CN1CCNC(=O)C1CC(=O)N(C)CCC1CCOCC1 (stereo unspecified)	.	38%	-1%	23%[0.0925 µM]	-12%	-1%
CC(C)C[C@@H](CN)NC(=O)c1nc[nH]c1C(=O)N[C@@H](Cc1ccccc1)C(=O)CNC[C@H](C)NC(=O)c1nc[nH]c1C(=O)N[C@@H](C)C(=O)O	.	56%	.	.	79µM*	-23%
COc1cccc2cc(C(=O)NCCN3CCOCC3)oc12	.	30%	-24%	45µM*	-5%	5%
COc1ccc(S(=O)(=O)N(CCc2ccccc2)CC(=O)Nc2cccc(OC)c2)cc1	.	64%	31%	41%[59 µM]	-4%	-7%
CN(C)CCN1C(=O)C(=O)/C(=C(/O)c2ccc3c(c2)OCCO3)C1c1ccccn1 (stereo unspecified)	0%	26%	56µM*	32µM*	-31%	-11%
COc1ccc(CCNC(=O)c2ccc(Cn3c(=O)c4ccccc4n(Cc4cccc(F)c4)c3=O)cc2)cc1OC	.	24%	-23%	3%[59 µM]	1%	-6%
O=C(CN1C(=O)CCC1=O)Nc1nc(-c2ccccn2)cs1	.	27%	5.6µM*	15%	25µM*	3%
COc1cccc(CSc2ccc(S(=O)(=O)N3CCOCC3)cc2C(=O)NCC2CCCO2)c1OC (stereo unspecified)	.	-8%	10%	40µM*	-7%	0%
COC(=O)c1ccccc1NC(=O)C1=CC(c2ccc(C)cc2)=NS(=O)(=O)N1C	.	-9%	?	13µM*	?	1%
Cc1ccc(C2N=C(Nc3nc4ccccc4o3)NC3=C2C(=O)CC(C)(C)C3)cc1 (stereo unspecified)	.	15%[57 µM]	.	.	-5%[57.1 µM]	.
O=C(/C=C/c1ccco1)N1CCN(c2ncccn2)CC1	-4%	41%	-35%	?	-2%	-5%
CCOC(=O)c1cccc(NC(=O)c2cn(-c3cccc(OC)c3)c(=O)c3ccccc23)c1	.	20%	1%	10µM*	8%	1%
COc1c(/C=N/Nc2ccc(C(=O)O)cc2)c(CCN(C)C(C)=O)cc2c1OCO2	0%	44%	-15%	45µM*	3%	17%
CC(C)c1cc2c(c(O)c1O)[C@@]13CCCC(C)(C)C1CC2OC3=O (stereo partly specified)	.	?	-38%	0.89µM*	40µM*	-13%
COc1ccccc1CNc1ncnc2ccc(-c3cccc(C#N)c3)cc12	.	.	.	-38%[0.501 µM]	.	.
